# Bioassay records (PubChem)
# Pol iota inh – qHTS for Inhibitors of Polymerase Iota | Pol iota fluorescent replication assay, 10 min | DNA polymerase iota (Homo sapiens), Q9UNA4 | 1% of 390,000 active | Potency, µM (series often up to 115 µM), inactives show at the highest dose activity, negative = inhibition, hits mostly inhibitors | AID 588590, 2011
#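 Fluorescent replication assay read twice, at 0 min and 10 min after adding 50 nM (final) substrate. Enzyme (10 nM) and compounds were first incubated 15 min at room temperature; enzyme-free buffer wells were negative controls.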
# KAT2A inh – qHTS Assay for Inhibitors of GCN5L2; Histone acetyltransferase KAT2A (Homo sapiens), Q92830; GCN5L2 HAT assay, ThioGlo1 CoA-SH fluorescence; Potency, µM (series often up to 58.9 µM), for the others: at the top dose activity change, negative = inhibition, most hits filed as inhibitors; 0.21% of 390,000 active; also: % is scaled to controls: 0 for no effect and ±100 for the full control effect
#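 Titration-based screen in which CoA formation is detected via maleimide probe ThioGlo1 (50uM) turning fluorescent on thiol reaction; substrates H3(1-25) 75uM and acetyl-CoA 70uM, GCN5L2 20nM, 20 min incubation at room temperature.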
# POLH inh – qHTS for Inhibitors of Polymerase Eta | AID 588591, 2011 | 1.2% of 390,000 active | recombinant Pol eta, fluorescent DNA replication assay | Potency, µM (series often up to 114 µM), without a hit: at the top dose activity change, negative = inhibition, most hits filed as inhibitors; also: % is scaled to controls: 0 for no effect and ±100 for the full control effect
#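 Pol eta at 10 nM preincubated with compounds 15 min at room temperature; reaction started with fluorescent substrate (50 nM final) and read kinetically at 0 and 10 min.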
# GLS inhibitor – qHTS for Inhibitors of Glutaminase (GLS); 0.21% of 410,000 active; Potency, µM (highest dose often 45.5 µM), without a hit: at the highest dose activity change, negative = inhibition, hits mostly inhibitors; Glutaminase kidney isoform, mitochondrial (Homo sapiens), O94925; AID 624170, 2012; GLS enzymatic activity, qHTS titration; also: % is scaled to controls: 0 for no effect and ±100 for the full control effect
#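 hKGA; 45 mM KH2PO4 pH 8.2 + 0.02% Tween-20; cpd via pin tool; 1 mM Gln soln; GluOx/HRP/Amplex Red; RT 30 min; fluor. t0 & final.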
# POLB inh – qHTS Assay for Inhibitors of DNA Polymerase Beta. Potency, µM (doses to about 114 µM), inactives show at the top dose activity change, negative = inhibition, usual class: inhibitors. 1.3% of 340,000 active. Pol beta primer extension/strand displacement, fluorescence kinetic. AID 485314, 2010. P06746; also: % is scaled to controls: 0 for no effect and ±100 for the full control effect
#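 10 nM enzyme + cpd, 15 min RT; start with substrate 50 nM final; read 0 min and after 10 min RT. Corrected, normalized data; 4-parameter Hill curve fit.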
# Pol kappa inh – qHTS for Inhibitors of Polymerase Kappa; Potency, µM (doses to about 107 µM), for the others: top-dose activity, negative = inhibition, hits mostly inhibitors; 0.53% of 400,000 active; DNA polymerase kappa (Homo sapiens), Q9UBT6; purified Pol kappa, fluorescent DNA synthesis assay, 10 min; AID 588579, 2011; also: % is scaled to controls: 0 for no effect and ±100 for the full control effect
# Target sequence (Q9UBT6 whole entry, looked up): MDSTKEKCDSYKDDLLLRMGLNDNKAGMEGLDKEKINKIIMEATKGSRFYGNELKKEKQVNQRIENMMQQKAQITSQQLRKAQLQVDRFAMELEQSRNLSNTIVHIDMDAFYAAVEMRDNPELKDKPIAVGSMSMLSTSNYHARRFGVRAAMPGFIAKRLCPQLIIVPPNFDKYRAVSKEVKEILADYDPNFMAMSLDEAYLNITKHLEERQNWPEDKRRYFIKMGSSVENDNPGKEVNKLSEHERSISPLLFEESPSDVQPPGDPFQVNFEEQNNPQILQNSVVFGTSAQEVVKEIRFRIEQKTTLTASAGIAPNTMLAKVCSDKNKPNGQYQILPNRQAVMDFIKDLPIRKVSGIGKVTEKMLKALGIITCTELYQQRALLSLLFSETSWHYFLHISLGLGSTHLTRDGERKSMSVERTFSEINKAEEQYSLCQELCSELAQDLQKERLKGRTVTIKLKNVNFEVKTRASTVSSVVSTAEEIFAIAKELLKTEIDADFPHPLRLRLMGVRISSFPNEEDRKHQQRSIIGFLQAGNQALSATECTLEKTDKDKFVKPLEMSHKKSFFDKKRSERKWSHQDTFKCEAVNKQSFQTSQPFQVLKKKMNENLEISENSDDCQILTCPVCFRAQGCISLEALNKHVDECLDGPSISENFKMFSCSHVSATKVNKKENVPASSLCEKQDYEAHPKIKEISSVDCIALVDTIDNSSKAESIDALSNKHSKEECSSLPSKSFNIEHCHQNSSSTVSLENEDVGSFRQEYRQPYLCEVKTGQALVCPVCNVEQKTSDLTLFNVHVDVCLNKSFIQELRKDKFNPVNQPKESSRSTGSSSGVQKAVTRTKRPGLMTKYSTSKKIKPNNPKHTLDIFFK
#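 10 nM Pol kappa was preincubated with compounds for 15 min at room temperature. Reaction started with 50 nM (final) substrate. Fluorescence read kinetically at 0 and 10 min.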
# The depositor's hits bear a star; ? = inconclusive; . = no result given; [ ] = remark or other dose. An excerpt weighted towards active compounds, which were near 2.4% of everything screened. Calls follow the shape of the dose curve; as a rule, active = well fitted inhibition curve with a large enough effect; inconclusive = small, poorly fitted or top-dose-only effect, or another doubt; inactive = no such curve, though single readings can be large or run the other way. Potency is read from the fitted curve at half-maximal effect.
SMILES,Pol iota inh,KAT2A inh,POLH inh,GLS inhibitor,POLB inh,Pol kappa inh
O=c1c(-c2ccccc2)c[nH]n1-c1cccc([N+](=O)[O-])c1,13.2%,-4.0%,-2.8%,0.0%,?,5.4%
Cc1ccc(/C=C2\SC(=S)N(C3CCS(=O)(=O)C3)C2=O)o1 (stereo unspecified),?,-13.1%,25.1µM*,?,31.6µM*,?
OCCN1CN=C(Nc2nc3ccccc3o2)NC1,-2.8%,-0.4%,-13.9%,3.1%,20.1%,-3.9%
COc1cccc2c1C(=O)c1c(O)c3c(c(O)c1C2=O)C[C@](O)(C(=O)CO)C[C@H]3O[C@@H]1C[C@H](N)[C@H](O)[C@H](C)O1,.,-5.7%[21.4 µM],.,.,.,1.5µM*
Cc1cc(Cl)ccc1NC(=O)CCS(=O)(=O)c1ccc2c(c1)CC(C)N2C(=O)C1CC1 (stereo unspecified),-1.5%,-6.4%,-14.2%,6.2%,8.6%,3.0%
COc1cc(/C=C/c2ccnc3ccccc23)ccc1N(C)C,0.0%,.,.,.,.,3.8%
CC1OC(CC(=O)O)CC2=C1C(=O)c1c(O)cccc1C2=O (stereo unspecified),3.16µM*,.,25.1µM*,?,.,-31.7%
Cc1ccc(Cl)cc1NC(=O)Nc1nnc(N(C)Cc2ccccc2)s1,7.1%,-11.3%,-8.6%,-6.5%,16.8%,-8.3%
Cc1cc(Nc2ccccc2C(=O)O)ccc1Cl,.,.,.,26.5%,.,.
CN(C)c1ncc2nc(-c3ccccc3)c(=O)n(C3CC3)c2n1,.,22.4µM*,.,.,.,-2.2%[60.1 µM]
O=C(/C=C/c1ccc(O)c(O)c1)c1ccc(O)cc1O,.,8.8%,.,.,.,21.2µM*
Cc1cccc(-c2nc(C(N)=O)c3c(n2)n(-c2ccc4c(c2)OCO4)c(=O)n3C)c1,20.7%,1.0%,-23.1%,-9.7%,37.8%,-10.5%
COc1ccc(NC(=O)c2sc3nc(C)c(C(=O)Nc4ccc(C)cc4C)c(-c4sccc4C)c3c2N)cc1,19.9%,?,-16.5%,-3.9%,2.7%,0.0%
Oc1ccc(/C=N/N=C/c2ccc(O)cc2)cc1,20.5%,-3.8%,-8.5%,8.4%,0.3%,-1.1%
O=C(Nc1ncc([N+](=O)[O-])s1)c1cccs1,?,-3.4%,-9.7%,-18.1%,33.0%,4.3%
COc1ccc(C(=O)CSc2nnc(-c3ccco3)n2C)cc1,6.5%,0.2%,-1.2%,3.0%,25.1%,-6.3%
Cc1ccc(C2CC(=O)N3CN(c4ccc(Br)cc4)CSC3=C2C#N)o1 (stereo unspecified),?,?,4.4%,11.3%,31.6µM*,-6.9%
O=C(O)C(Cc1ccccc1)n1cccc1 (stereo unspecified),-7.0%,-11.3%,?,12.6µM*,14.1%,-22.1%
OCC1OC(O)C(O)C(O)C1O (stereo unspecified),.,?,.,-11.0%,.,-3.1%[60.1 µM]
O=C(O)/C(CC(=O)c1ccc(Cl)cc1)=N/Nc1ccc([N+](=O)[O-])cc1[N+](=O)[O-],?,-22.4%,89.1µM*,27.8%,?,?
O=C(COC(=O)c1cc(-c2cccs2)nc2ccccc12)NCc1ccco1,?,-18.3%,11.2µM*,-17.2%,22.4µM*,89.1µM*
CCOC(=O)C(C)N1C(=O)S/C(=C/c2cc(C)n(-c3ccccn3)c2C)C1=O (stereo unspecified),-4.9%,-8.5%,-19.5%,-2.3%,-3.3%,89.1µM*
Cc1c(C(=O)N(Cc2ccco2)Cc2cccs2)oc2ccccc12,39.8µM*,-2.9%,?,5.0%,.,?
COc1cccc(CN2CC34CCC(CC3S2(=O)=O)O4)c1 (stereo unspecified),3.3%,.,.,.,.,-26.2%
O=C(CSc1nnc(-c2ccncc2)n1-c1ccc(F)cc1)NC(=O)NCc1ccco1,20µM*,-16.6%,79.4µM*,11.3%,28.2µM*,?
